Results on 7 compounds are retold here after PubChem BioAssay (NCI).

The panel holds about 83,000 compounds, 20% with a hit somewhere; the sample as a whole holds those more often.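 Note: values are percent growth. 100 is the growth of untreated cells, values between 100 and 0 indicate rising inhibition; between -100 and 0 indicates cell death.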 A number with no mark means an inactive call. Calls of active or inactive are those of the source. The calls were made as follows: active = growth percent below 10; inactive = the rest.

Common to all, as to assay: NCI-60 one-dose screen, 48 h (100 = growth as untreated, 0 = no growth, -100 = all killed)
Holding throughout (settings): 10 µM unless noted

Assay [1] relates to SK-MEL-2 melanoma.
Assay [2] deals with EKVX NSCLC.
Assay [3] relates to SN12C renal.
For assay [4], the system named is UO-31 renal.
Assay [5] concerns TK-10 renal.
In assay [6] the test system is ACHN renal.
Assay [7] concerns CAKI-1 renal.
Assay [8] relates to A498 renal.
For assay [9], the system named is CCRF-CEM leukemia.
Assay [10] has as its system MOLT-4 leukemia.
For assay [11], the system named is SR leukemia.
The subject of assay [12] is RPMI-8226 leukemia.
Assay [13] concerns OVCAR-8 ovarian.
Assay [14] deals with OVCAR-5 ovarian.
The subject of assay [15] is SK-OV-3 ovarian.
Assay [16] relates to IGROV1 ovarian.
Assay [17] deals with OVCAR-3 ovarian.
In assay [18] the test system is NCI/ADR-RES ovarian.
In assay [19] the test system is HS 578T breast.

On to `CCOc1cc(NC(=O)c2ccccc2)c(OCC)cc1N`, for which the growth is 112% in assay [1]; 113% in assay [2]; 113% in assay [3]; 102% in assay [4]; 112% in [5]; 118% in [6]. Besides, the growth in assay [7] is 102%; in assay [8], 113%; in assay [9], 107%; in assay [10], 101%; in assay [11], 110%; in [12] it was 113%. Moreover, the growth in assay [13] is 113%; in assay [14] it was 113%; in assay [15], 114%; in assay [16] it was 84.8%; in [17], 108%; in [18], 111%.
Turning to `COc1ccc(C2NC(=O)C(C#N)c3c2sc2c(F)cccc32)cc1` (configuration not stated), the growth was 60% in [1]; 62.8% in assay [2]; 61.5% in assay [3]; 36.8% in assay [4]; 113% in assay [5]; 43.6% in [6]. Also, the growth in assay [7] is 40%; in assay [8] it was 32.2%; in assay [9] it was 44%; in assay [10], 49.1%; in [11], 22.2%; in [12], 63.2%. Moreover, the growth in assay [13] was 69.8%; in assay [14], 85.6%; in assay [15], 63.2%; in [16], 41.1%; in [17], 0.617% (active); in assay [18], 27.3%.
On to `O=C(NCc1ccccc1)C(Cl)Cl`, for which the growth in assay [1] is 96.2%; in [2], 95.4%; in [3] it was 104%; in [4] it was 91.5%; in assay [5], 90.2%; in assay [6] it was 104%. The growth in assay [7] is 96.5%; in [8] it was 94.4%; in assay [9], 103%; in assay [10], 101%; in [11] it was 95.1%; in assay [12], 101%. In addition, the growth in assay [13] is 101%; in assay [14], 91.7%; in assay [15], 101%; in [16] it was 101%; in assay [19], 105%; in [18], 104%.
Turning to `CCN(CC)c1ccc2cc(C(Nc3ccc(Br)c(C(F)(F)F)c3)c3nnnn3C(C)(C)C)c(=O)oc2c1` (configuration not stated), the growth in assay [1] is 89.9%; in assay [2], 87.7%; in [3], 90.4%; in assay [4] it was 74%; in assay [5], 83.9%; in assay [6], 99.1%. In addition, the growth in assay [7] is 85%; in assay [8], 67.6%; in assay [9], 92.1%; in [10] it was 69.6%; in assay [11] it was 98.8%; in [12], 87.1%. For the same compound, the growth is 91.5% in assay [13]; 92% in [14]; 84.7% in assay [15]; 106% in [16]; 104% in assay [17]; 79.6% in assay [19]. Also, the growth in assay [18] is 93.8%.
For `C1=C[C@H]2O[C@@H]1c1ccc3[nH]ccc3c12`, the growth in assay [1] was 95.7%; in [2], 105%; in assay [3] it was 102%; in [4], 98.3%; in [5] it was 105%; in assay [6] it was 107%. Also, the growth in [7] was 89.6%; in assay [8], 98.6%; in [9] it was 90.7%; in assay [10], 56%; in assay [11], 84.6%; in assay [12] it was 93.8%. For the same compound, the growth in assay [13] is 104%; in [14], 105%; in assay [15] it was 98.7%; in [17] it was 110%; in assay [19], 119%; in assay [18], 63.7%.
Consider `Cc1cccc(C[C@H](NC(=O)Nc2ccc(C)cc2F)C(=O)N[C@@H]2C(=O)N3C[C@H](O)C[C@H]3C(=O)N3CCN(C)C[C@H]3C(=O)N[C@@H](C)C(=O)N3C[C@H](C)C[C@H]3C(=O)O[C@H]2C)c1`, for which the growth in assay [1] is 39.9%; in assay [2] it was 69.6%; in assay [3] it was 21.5%; in assay [4], 93%; in assay [5], 94.1%; in assay [6], 106%. The growth was 82.1% in assay [7]; 32.8% in assay [8]; 62.5% in [9]; 40.4% in assay [10]; 34.5% in assay [11]; 28.2% in [12]. Further, the growth is 50.8% in assay [13]; 42.7% in assay [14]; 52.3% in assay [16]; 24.4% in [17]; 50.8% in [19].
For `C=C(C)[C@@H]1CC[C@]2(C(=O)NCCNCCNCCN)CC[C@]3(C)[C@H](CC[C@@H]4[C@@]5(C)CC[C@H](O)C(C)(C)[C@@H]5CC[C@]43C)[C@@H]12`, the growth in assay [1] is -65.4% [100 µM] (active); in assay [2], -11.4% [100 µM] (active); in assay [3], -53.7% [100 µM] (active); in [4] it was -100% [100 µM] (active); in [5], -67.3% [100 µM] (active); in assay [6], -100% [100 µM] (active). For the same compound, the growth in assay [7] was -93.6% [100 µM] (active); in assay [8], -32.6% [100 µM] (active); in [9], 5.18% [100 µM] (active); in [10], 1.18% [100 µM] (active); in [11] it was -4.72% [100 µM] (active); in assay [12], -8.15% [100 µM] (active). Further, the growth was -12.9% [100 µM] (active) in assay [13]; -83.4% [100 µM] (active) in assay [14]; -14.2% [100 µM] (active) in assay [15]; -81.4% [100 µM] (active) in [16]; -66% [100 µM] (active) in assay [17]; -23.3% [100 µM] (active) in assay [19]. Besides, the growth in [18] is -13.1% [100 µM] (active).
